The record followed here is ChEMBL document CHEMBL4513146, “CO-ADD screening of Karazin Kharkiv National University (Ukraine) compounds”.

Potency and affinity values are given separately.

One experiment concerns Staphylococcus aureus. As to conditions: Concentration 32 ug.mL-1;; ASSAY_TEST Inhibition of Bacterial Growth; detection method Absorption (OD600); MEDIA CAMHB; plate type 384well; NBS; CORNING #3640; time 18 hr.
Another experiment has as its system Escherichia coli. As to conditions: Concentration 32 ug.mL-1;; ASSAY_TEST Inhibition of Bacterial Growth; detection method Absorption (OD600); MEDIA CAMHB; plate type 384well; NBS; CORNING #3640; time 18 hr.

In the case of `Cc1nc(-c2ccccn2)cc2nn(CC(=O)Nc3ccccc3C(F)(F)F)c(=O)n12`, the Inhibition (as a rule, the drop in the measured response relative to a control, in per cent) in the experiment on Staphylococcus aureus was 2.98%; with Escherichia coli it was -9.66%.

As for `COc1cc(NC(=O)Cn2nc3ccc(-c4ccc(C)c(C)c4)nn3c2=O)cc(OC)c1`, the Inhibition in the experiment on Staphylococcus aureus was 8.96%; in the experiment on Escherichia coli, -5.07%.

`Cc1cc(C)c(NC(=O)Cn2nc3c4cc(-c5ccc(F)cc5)nn4ccn3c2=O)c(C)c1`: the Inhibition in the experiment on Staphylococcus aureus is listed as 12.62%; in the experiment on Escherichia coli it was 1.69%.

On to `Cc1c(Cl)cccc1-n1ccn2c(=O)n(Cc3c(F)cccc3Cl)nc2c1=O`, for which the Inhibition is given as -0.05% in the experiment with Staphylococcus aureus and -8.85% in the experiment on Escherichia coli.

Take `Cc1[nH]c2ccccc2c1C(=O)CSc1nnc2c(=O)n(-c3ccc(F)c(F)c3)ccn12`: the results for the Inhibition in the experiment with Staphylococcus aureus and in the experiment with Escherichia coli were 13.1% and -2.33%, respectively.

As for `O=C(CSc1nc2ccccc2n2cnnc12)NCc1ccccc1Cl`, the Inhibition is 1.47% in the experiment on Staphylococcus aureus and -4.49% in the experiment with Escherichia coli.

`CCc1ccccc1NC(=O)CSc1nnc2ccc(C(=O)Nc3cccc(F)c3)cn12`: the Inhibition was determined as 19.17% with Staphylococcus aureus and 1.35% in the experiment on Escherichia coli.

For `Cc1ccc(CN(c2ccc3c(c2)OCO3)S(=O)(=O)c2ccc3nnc(C)n3c2)cc1`, the results for the Inhibition in the experiment on Staphylococcus aureus and with Escherichia coli were -0.98% and -3.16%, respectively.

Turning to `CC(C)Cn1c(=O)c2sccc2n2c(=O)n(Cc3ccc(Cl)cc3)nc12`, the Inhibition in the experiment on Staphylococcus aureus is on record as -2.34%; with Escherichia coli it was 0.89%.

Take `C=Cc1ccc(CN(c2cccc(Cl)c2)S(=O)(=O)c2cccn3c(C)nnc23)cc1`: the Inhibition was -18.32% in the experiment with Staphylococcus aureus and -14.37% in the experiment with Escherichia coli.

For `CC(C)c1nnc2c(=O)n(CC(=O)Nc3ccccc3)c3ccccc3n12`, the Inhibition in the experiment with Staphylococcus aureus stood at 12.53%; with Escherichia coli, 4.36%.

As to `CCOc1ccccc1NC(=O)Cn1nc2c(Sc3ccc(C)cc3C)nccn2c1=O`, the figures for the Inhibition in the experiment on Staphylococcus aureus and in the experiment with Escherichia coli were 2.42% and 0%, respectively.
